Results taken from PubChem BioAssay (NCATS).
Results filed as inconclusive are left out. The source made the active and inactive calls. Unless noted, calls come from the whole dose curve; as a rule, active = well fitted curve in the direction sought with a large enough effect; inconclusive = small, poorly fitted or top-dose-only effect, or another doubt; inactive = no such curve, though single readings can be large; an effect the other way counts as inactive or inconclusive.

Tests used:
[1] = Cell Viability - Jurkat (AID 426;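 active = dose-dependent loss of cell ATP signal giving a full or clear fitted curve, ranked by lower potency value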; note: potency is the fitted concentration of half-maximal effect); details: qHTS
Method in brief: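 Jurkat (Clone E6-1) cells, 5000/well in complete medium, exposed to compounds for 40 hr at 37C; intracellular ATP measured by CellTiter-Glo luminescence after 20 min at room temperature. AC50 from Hill fits.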

[2] = Cell Viability - Hek293 (AID 427;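 active = compounds whose dose-response curve shows a full or clear partial loss of cell viability, called from curve shape rather than a numeric limit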;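 note: potency is the fitted concentration of half-maximal effect; cells exposed to compound for 40 hours at 37 °C before reading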); details: qHTS
Method in brief: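 qHTS, human embryonic kidney (adenovirus-transformed) cells; 40 hr cpd, 37 °C; CellTiter-Glo ATP luminescence. Norm: DMSO = 0, 100 uM tamoxifen = 100% inhibition. Hill-fit AC50.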

[3] = Cell Viability - HepG2 (AID 433; calls by dose curve;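 note: potency is the fitted concentration of half-maximal effect; potency for ATP loss meaning cytotoxicity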); details: qHTS
Method in brief: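 In this qHTS format, a 40 h, 37 °C compound incubation of HepG2 cells in complete medium precedes a 20 min CellTiter-Glo step at room temperature. Tamoxifen and doxorubicin serve as positive controls; Hill-equation fits yield AC50.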

[4] = Cell Viability - MRC5 (AID 434; calls by dose curve;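 note: potency is the fitted concentration of half-maximal effect; potency reflects cytotoxicity seen as loss of intracellular ATP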); details: MRC5 lung fibroblast viability, qHTS
Method in brief: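 qHTS cytotoxicity in human lung fibroblast MRC5 cells; 40 hr treatment, 37 °C; cellular ATP by luciferase luminescence; DMSO = 0%, 100 uM tamoxifen = 100% inhibition; Hill-fit AC50.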

[5] = Cell Viability - SK-N-SH (AID 435; calls by dose curve;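 note: potency is the fitted concentration of half-maximal effect; compound exposure lasted 40 h at 37 °C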); details: SK-N-SH neuroblastoma cell viability qHTS
Method in brief: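 Human neuroblastoma line, 40 h exposure at 37 °C, ATP quantified via luciferase luminescence; DMSO and 100 uM tamoxifen define 0 and 100% inhibition for AC50 fitting.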

[6] = target: Mitogen-activated protein kinase 10 (Mus musculus) (UniProt Q61831); assay: JNK3 AlphaScreen Assay (AID 530; active = well fitted curve in either direction with a large enough effect, not every such curve was filed as active;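 note: kinase came from lysate of stimulated human HepG2 cells; signal reports phosphorylation of biotinylated GST-cJun 1-79 at Ser73 with 10 µM ATP; % is set by controls: 0 for no effect and ±100 for the full control effect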)
Method in brief: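 Compound titrations were preincubated 15 minutes at room temperature with substrate, antibody and pre-activated JNK3-containing HepG2 lysate. Reactions were started with 10 uM ATP and stopped with EDTA-containing bead buffer for AlphaScreen detection.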

[7] = Cell Viability - N2a (AID 540); details: N2a mouse neuroblastoma cell viability; activity change, negative = cytotoxicity: at 92.2 µM (top of the series);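 note: plate controls were DMSO alone for no effect and tamoxifen control for full effect; nearly all actives have a fitted effect of over 45% in size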
Method in brief: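 Mouse neuroblastoma N2a cells, 1500/well, exposed to compounds 40 h at 37 °C in complete medium. Viability measured as cellular ATP by CellTiter-Glo luminescence; AC50 from Hill fits of concentration-response.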

[8] = Cell Viability - NIH 3T3 (AID 541); details: NIH 3T3 cell viability, qHTS; activity change, negative = cytotoxicity: at 92.2 µM (top of the series);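 note: plate controls were DMSO alone for no effect and tamoxifen positive control for full effect; nearly all actives have a fitted effect of over 25% in size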
Method in brief: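 Mouse NIH 3T3 fibroblasts, 1000 cells/well, rested 5 hr at 37 °C, then exposed to compound for 40 hr at 37 °C in complete medium. Viability read as intracellular ATP by CellTiter-Glo luminescence; AC50 from Hill-equation fits of concentration-response data.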

[9] = Cell Viability - HUV-EC-C (AID 542); note: % is set by controls: 0 for no effect and ±100 for the full control effect; nearly all actives have a fitted effect of over 35% in size
Method in brief: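 HUV-EC-C human vascular endothelial cells, 1000/well, exposed to compound for 40 hr at 37 °C in complete medium. Intracellular ATP was read by CellTiter-Glo luminescence. AC50 came from Hill-equation fits of concentration-response data.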

[10] = Cell Viability - H-4-II-E (AID 543); note: % is set by controls: 0 for no effect and ±100 for the full control effect; nearly all actives have a fitted effect of over 35% in size
Method in brief: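 Rat hepatoma H-4-II-E cells, 1500 per well, treated 40 h at 37 °C in complete medium. Cellular ATP read by CellTiter-Glo luminescence; AC50 from Hill fits of concentration-response.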

[11] = Cell Viability - SH-SY5Y (AID 544); note: nearly all actives have a fitted effect of over 55% in size
Method in brief: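 SH-SY5Y human neuroblastoma cells (1500/well) incubated 5 h, then compound-treated 40 h at 37 °C in complete medium. Viability read as intracellular ATP by CellTiter-Glo luminescence after 20 min; AC50 from Hill-equation fits of qHTS concentration-response.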

[12] = Cell Viability - Renal Proximal Tubule (AID 545); details: renal proximal tubule cells viability, primary cells of rat origin; at 91.7 µM (top of the series); note: nearly all actives have a fitted effect of over 40% in size
Method in brief: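 In this qHTS format, normal rat kidney-derived proximal tubule cells in complete culture medium receive compound titrations, then sit 40 hours at 37 °C before luciferase-based ATP quantitation; potency is reported as AC50 from concentration-response curves.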

[13] = Cell Viability - Mesenchymal (AID 546); details: mesenchymal cells viability, qHTS; activity change, negative = cytotoxicity: at 91.7 µM (top of the series);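 note: cells exposed to compound for 40 hours before reading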
Method in brief: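 AC50 values reflect the drop in intracellular ATP in a human kidney mesenchymal line derived from normal glomeruli. Treatment lasts 40 hr at 37 °C in complete medium, and the signal comes from CellTiter-Glo luminescence.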

[14] = Cellular Toxicity (caspase-3) HepG2 (AID 654);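 note: cells exposed to compound for 16 hours before reading; 0% = DMSO alone and 100% = caspase signal from 100 µM tamoxifen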
Method in brief: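 HepG2 cells (1500/well) were treated 16 h at 37 °C in complete medium, then caspase 3/7 activity was read by Caspase-Glo luminescence. Data were normalized to DMSO and 100 uM tamoxifen; AC50 came from Hill-equation fits of qHTS concentration-response.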

[15] = Cellular Toxicity (caspase-3) Jurkat (AID 655); details: Jurkat caspase-3 activation, luminescence, DMSO = 0%, tamoxifen = 100%; at 92.2 µM (top of the series);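 note: cells exposed to compound for 16 h at 37 °C before reading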
Method in brief: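 qHTS in human Jurkat T-cell leukemia line: 16 hr compound treatment at 37 °C, caspase-3/7 activity measured by Caspase-Glo luminescence. AC50 derived from Hill equation.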

[16] = Cellular Toxicity (caspase-3) HUV-EC-C (AID 656)
Method in brief: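 Concentration-dependent caspase 3/7 induction was assessed in HUV-EC-C cells exposed for 16 hours. Data scaled between DMSO and tamoxifen (100 uM) controls.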

[17] = Cellular Toxicity (caspase-3) SHSY5Y (AID 657)
Method in brief: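 Readout: caspase-cleaved peptide-aminoluciferin substrate driving luciferase light in SH-SY5Y neuroblastoma cells after 16 h treatment. Response normalized to DMSO and 10 uM staurosporine controls.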

[18] = Cellular Toxicity (caspase-3) BJ (AID 658);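 note: 0% = DMSO basal and 100% = 10 µM staurosporine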
Method in brief: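 Readout: Caspase-Glo 3/7 luminescence increase in BJ cells after 16 hr treatment at 37 °C. Staurosporine and tamoxifen served as positive controls; AC50 values came from Hill modelling of data normalized to DMSO and 10 uM staurosporine.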

[19] = Cellular Toxicity (caspase-3) MRC-5 (AID 659);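 note: 0% = DMSO basal and 100% = 10 µM staurosporine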
Method in brief: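 Concentration-dependent caspase 3/7 activation is measured in human normal lung fibroblasts (MRC-5) following 16-hour treatment. AC50 values come from standard Hill-equation modeling of luminescence normalized to DMSO and 10 uM staurosporine.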

[20] = Cellular Toxicity (caspase-3) Mesangial (AID 660);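 note: cells exposed to compound for 16 h before the caspase read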
Method in brief: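 Human renal glomerular mesangial cells, 1000/well, 5 h at 37 C before 16 h compound treatment. Caspase-Glo 3/7 luminescence after 20 min; normalized to DMSO and 100 uM tamoxifen, AC50 from Hill fit.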

[21] = Cellular Toxicity (caspase-3) SK-N-SH (AID 661);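 note: 0% = DMSO basal and 100% = 10 µM staurosporine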
Method in brief: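 Human SK-N-SH neuroblastoma cells, 1500/well, were exposed to compounds for 16 hours at 37 °C. Caspase-Glo 3/7 luminescence was normalized to DMSO (basal) and 10 uM staurosporine (100%), and AC50 came from a Hill fit.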

[22] = Cellular Toxicity (caspase-3) H-4-II-E (AID 663); details: Potency: caspase-3 activation;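 note: cells exposed to compound for 16 hr before readout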
Method in brief: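 Apoptosis induction is scored as increased luminescence from caspase 3/7 substrate cleavage in rat hepatoma H-4-II-E cells exposed to compound for 16 hr. Activity is scaled between DMSO and 100 uM tamoxifen.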

[23] = Cellular Toxicity (caspase-3) Hek293 (AID 664);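 note: cells exposed to compound for 16 h at 37 °C before readout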
Method in brief: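 HEK293 cells in complete medium treated 16 h at 37 °C, then Caspase-Glo 3/7 luminescence read after 20 min at room temperature. Normalized to DMSO and 100 uM tamoxifen; AC50 from Hill fit of concentration-response.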

[24] = Cellular Toxicity (caspase-3) N2a (AID 665);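 note: compound exposure lasted 16 h at 37 °C before readout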
Method in brief: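 Mouse N2a neuroblastoma cells, 1500 per well, treated 16 h at 37 °C in complete medium; caspase-3/7 activity by Caspase-Glo luminescence after 1 h. Normalized to DMSO and 10 uM staurosporine; AC50 from Hill fits.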

[25] = Cellular Toxicity (caspase-3) NIH 3T3 (AID 666);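 note: 0% = DMSO basal and 100% = 100 µM tamoxifen stimulation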
Method in brief: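 Mouse NIH 3T3 fibroblasts (1000/well) treated 16 h at 37 C; caspase-3/7 activity measured by Caspase-Glo 3/7 luminescence after 20 min. Normalized to DMSO and 100 uM tamoxifen; AC50 from Hill fits.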

[26] = Cellular Toxicity (caspase-3) Renal Proximal Tubule (AID 667);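 note: cells exposed to compound for 16 hours at 37 °C before detection; 0% = DMSO basal and 100% = 10 µM staurosporine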
Method in brief: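 Caspase-Glo 3/7 read-out, rat primary kidney proximal tubule cells. Compound exposure 16 h, 37 °C; detection after 1 h at RT. Activity scaled to DMSO and 10 uM staurosporine.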

[27] = target: Cytochrome P450 3A4 (Homo sapiens) (UniProt P08684); assay: qHTS Assay for Inhibitors and Substrates of Cytochrome P450 3A4 (AID 884); note: % is set by controls: 0 for no effect and ±100 for the full control effect; nearly all actives have a fitted effect of over 50% in size
Cytochrome P450 3A4 (Homo sapiens), sequence (P08684 whole entry, looked up): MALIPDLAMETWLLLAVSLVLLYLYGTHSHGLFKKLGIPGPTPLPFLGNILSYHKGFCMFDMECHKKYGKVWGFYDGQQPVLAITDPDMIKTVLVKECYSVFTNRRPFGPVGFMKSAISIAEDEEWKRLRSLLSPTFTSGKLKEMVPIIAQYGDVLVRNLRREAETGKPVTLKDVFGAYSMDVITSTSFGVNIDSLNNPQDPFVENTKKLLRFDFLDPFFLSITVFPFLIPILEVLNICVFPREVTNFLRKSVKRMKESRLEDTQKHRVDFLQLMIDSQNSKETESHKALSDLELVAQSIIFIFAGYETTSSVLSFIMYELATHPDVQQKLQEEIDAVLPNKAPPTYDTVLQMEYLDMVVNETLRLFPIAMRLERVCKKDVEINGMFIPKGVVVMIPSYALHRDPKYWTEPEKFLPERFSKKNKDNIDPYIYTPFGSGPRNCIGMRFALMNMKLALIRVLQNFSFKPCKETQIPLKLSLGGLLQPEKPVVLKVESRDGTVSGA
Method in brief: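 20 nM human CYP3A4 with 25 uM Luciferin-PPXE (at KM) in 200 mM KPO4, preincubated 10 min with compound; NADPH regeneration started a 60 min RT reaction. Luciferin detected by luminescence, normalized to 57 uM ketoconazole as full inhibition.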

[28] = MultiTox-Fluor Cytotoxicity Assay - LYMP1-001 - Dead Cells (AID 946);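 note: 0% = DMSO and 100% = tetraoctylammonium bromide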
Method in brief: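 Seed 2500 LYMP1-001 cells/well, incubate 5 hr at 37 C; add compound, 16 hr at 37 C; add MultiTox-Fluor reagent, 60 min RT; read dead-cell fluorescence Ex/Em=485/520. Normalize to DMSO and 15 uM tetraoctylammonium bromide.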

[29] = MultiTox-Fluor Cytotoxicity Assay - LYMP1-001 - Live Cells (AID 947);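 note: 0% = DMSO only and full inhibition = tetraoctylammonium bromide control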
[30] = Cell Viability - LYMP1-002 - Assay at 16 hr (AID 948);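 note: 0% = DMSO alone and full effect = 92 µM tetraoctylammonium bromide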
Method in brief: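 In this qHTS, lymphoblastoid LYMP1-002 cells (human) receive compounds for 16 hr at 37 C. Viability is taken from CellTiter-Glo ATP luminescence, and AC50 derives from standard Hill fits.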

CC12CCC(CC1=O)C2(C)C (stereo not given)
inactive: Potency [1] > 92 µM | Potency [2] > 92 µM | Potency [3] > 92 µM | Potency [4] > 92 µM | Potency [5] > 92 µM | Potency [6] | activity change, negative = cytotoxicity [7] -9.82% | Potency [8] | outcome [9] | Potency [10] | Potency [11] | activity change, negative = cytotoxicity [12] -5.29% | activity change, negative = cytotoxicity [13] -11.1% | outcome [14] | caspase-3 activation [15] -3.1% | outcome [16] | outcome [17] | outcome [18] | outcome [19] | outcome [20] | outcome [21] | Potency [22] | outcome [23] | outcome [24] | outcome [25] | outcome [26] | Potency [27] | Potency [28] | Potency [29] | Potency [30]
